# According to PubChem BioAssay AID1159580 (chemical genetic matrix, 2015):
# Screen size: about 5,500 compounds; about 2,000 (36%) were called active. Roughly 18% stayed inconclusive and do not appear here. Some of the results follow. Unmarked numbers belong to inactive results. No stated cut-off is given here; in the data, active means normalized growth mostly below about 0.91 (no sharp cut-off); inconclusive means no clear call, values can overlap the other calls; inactive means mostly above about 0.92.
# Assay: chemical genetic growth profiling, strain panel (AID 1159580);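 further: tested at 20 µM; growth read once vehicle control cultures reached saturation at 30 °C; 1 = growth at the plate median or of vehicle wells; lower values mean less growth of the strain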
# Details: S. cerevisiae deletion strains, growth OD
# [1] = locus YBR021W, strain FUR4, active compounds read low
# [2] = locus YBR229C, strain ROT2, active compounds read low
# [3] = locus YCL029C, strain bik1, active compounds read low
# [4] = locus YDL035C, strain GPR1, active compounds read low
# [5] = locus YDL074C, strain BRE1, active compounds read low
# [6] = locus YDL101C, strain DUN1, active compounds read low
# [7] = locus YDL185W, strain tfp1, active compounds read low
# [8] = locus YDL192W, strain arf1, active compounds read low
# [9] = locus YDR101C, strain arx1, active compounds read low
# [10] = locus YDR162C, strain NBP2, active compounds read low
# [11] = locus YDR318W, strain mcm21, active compounds read low
# [12] = locus YDR388W, active compounds read low
# [13] = locus YDR502C, strain sam2, active compounds read low
# [14] = locus YEL061C, strain CIN8, active compounds read low
# [15] = locus YER110C, active compounds read low
# [16] = locus YER155C, strain BEM2, active compounds read low
# [17] = locus YER167W, strain BCK2, active compounds read low
# [18] = locus YGL078C, strain dbp3, active compounds read low
# [19] = locus YGL086W, strain mad1, active compounds read low
# [20] = locus YGL248W, strain PDE1, active compounds read low
# [21] = locus YGR135W, strain pre9, active compounds read low
# [22] = locus YGR252W, strain gcn5, active compounds read low
# [23] = locus YHR030C, strain SLT2, active compounds read low
# [24] = locus YHR079C, strain IRE1 (second series), active compounds read low
# [25] = locus YHR094C, strain hxt1, active compounds read low
# [26] = locus YHR129C, strain ARP1, active compounds read low
# [27] = locus YHR200W, strain rpn10, active compounds read low
# [28] = locus YIL066C, strain RNR3, active compounds read low
# [29] = locus YIL073C, strain SPO22, active compounds read low
# [30] = locus YIL125W, strain kgd1, active compounds read low
# [31] = locus YIR030C, strain dcg1, active compounds read low
# [32] = locus YJL095W, strain BCK1, active compounds read low
# [33] = locus YJL134W, strain LCB3, active compounds read low
# [34] = locus YJL168C, strain set2, active compounds read low
# [35] = locus YJL187C, strain SWE1 (second series), active compounds read low
# [36] = locus YJR043C, strain POL32, active compounds read low
# [37] = locus YJR075W, strain HOC1, active compounds read low
# [38] = locus YKL009W, strain mrt4, active compounds read low
# [39] = locus YKL068W, active compounds read low
# [40] = locus YKL085W, strain MDH1 (second series), active compounds read low
# [41] = locus YKL085W, strain MDH1, active compounds read low
# [42] = locus YKR001C, strain vps1, active compounds read low
# [43] = locus YLR039C, strain RIC1, active compounds read low
# [44] = locus YLR058C, strain SHM2, active compounds read low
# [45] = locus YLR102C, strain apc9, active compounds read low
# [46] = locus YLR262C, strain YPT6, active compounds read low
# [47] = locus YLR268W, strain sec22, active compounds read low
# [48] = locus YLR330W, strain CHS5, active compounds read low
# [49] = locus YLR342W, strain FKS1 (second series), active compounds read low
# [50] = locus YLR371W, strain rom2, active compounds read low
# [51] = locus YLR418C, strain cdc73, active compounds read low
# [52] = locus YML016C, strain PPZ1, active compounds read low
# [53] = locus YML032C, strain rad52, active compounds read low
# [54] = locus YML124C, strain tub3, active compounds read low
# [55] = locus YMR078C, strain ctf18, active compounds read low
# [56] = locus YMR223W, strain ubp8, active compounds read low
# [57] = locus YMR307W, strain GAS1, active compounds read low
# [58] = locus YNL067W, strain RPL9B, active compounds read low
# [59] = locus YNL128W, strain TEP1, active compounds read low
# [60] = locus YNL153C, strain GIM3, active compounds read low
# [61] = locus YNL233W, strain BNI4, active compounds read low
# [62] = locus YNL250W, strain rad50, active compounds read low
# [63] = locus YNL271C, strain bni1, active compounds read low
# [64] = locus YNL298W, strain CLA4, active compounds read low
# [65] = locus YNL307C, strain MCK1, active compounds read low
# [66] = locus YNL322C, strain KRE1, active compounds read low
# [67] = locus YNR052C, strain pop2, active compounds read low
# [68] = locus YOL147C, strain pex11, active compounds read low
# [69] = locus YOR061W, strain CKA2, active compounds read low
# [70] = locus YOR069W, strain VPS5, active compounds read low
# [71] = locus YOR136W, strain idh2, active compounds read low
# [72] = locus YOR144C, strain elg1, active compounds read low
# [73] = locus YOR184W, strain ser1, active compounds read low
# [74] = locus YOR316C, strain cot1, active compounds read low
# [75] = locus YPL055C, strain LGE1, active compounds read low
# [76] = locus YPR119W, strain clb2, active compounds read low
# [77] = locus YPR141C, strain kar3, active compounds read low
# [78] = locus YPR163C, strain tif3, active compounds read low
# [79] = locus YPR167C, strain met16, active compounds read low
# [80] = strain wtn01, active compounds read low
smiles,measurement,setting,value
COc1ccc(-c2coc3c(OC)c(OC)ccc3c2=O)cc1,normalized growth,[1],0.728 (active)
same,normalized growth,[2],0.996
same,normalized growth,[3],0.998
same,normalized growth,[4],0.963
same,normalized growth,[5],0.917
same,normalized growth,[6],0.969
same,normalized growth,"locus YDL134C, strain PPH21, active compounds read low",0.924
same,normalized growth,[7],1.01
same,normalized growth,[8],0.997
same,normalized growth,[9],0.985
same,normalized growth,[10],0.875
same,normalized growth,[11],0.988
same,normalized growth,[12],1
same,normalized growth,[13],0.986
same,normalized growth,[14],0.986
same,normalized growth,[15],1.01
same,normalized growth,[16],0.988
same,normalized growth,[17],0.974
same,normalized growth,[18],1
same,normalized growth,[19],0.958
same,normalized growth,[20],0.957
same,normalized growth,[21],0.968
same,normalized growth,"locus YGR229C, strain SMI1, active compounds read low",0.787 (active)
same,normalized growth,[22],0.82
same,normalized growth,[23],0.984
same,normalized growth,[24],1.01
same,normalized growth,[25],1.01
same,normalized growth,[26],0.983
same,normalized growth,[27],1.01
same,normalized growth,[28],0.925
same,normalized growth,[29],0.99
same,normalized growth,[30],1
same,normalized growth,[31],0.998
same,normalized growth,[32],0.838
same,normalized growth,[33],0.995
same,normalized growth,[34],1.01
same,normalized growth,[35],0.957
same,normalized growth,[36],0.899
same,normalized growth,[37],0.95
same,normalized growth,[38],0.988
same,normalized growth,[39],1
same,normalized growth,[40],0.994
same,normalized growth,[41],0.994
same,normalized growth,[42],0.948
same,normalized growth,[43],0.907
same,normalized growth,[44],0.974
same,normalized growth,[45],1.01
same,normalized growth,[46],0.906
same,normalized growth,[47],0.953
same,normalized growth,[48],0.972
same,normalized growth,[49],0.912
same,normalized growth,[50],1.01
same,normalized growth,[51],0.879
same,normalized growth,[52],0.993
same,normalized growth,[53],0.995
same,normalized growth,[54],0.997
same,normalized growth,[55],1.02
same,normalized growth,[56],1.01
same,normalized growth,"locus YMR263W, strain SAP30, active compounds read low",0.931
same,normalized growth,[57],0.834
same,normalized growth,[58],0.941
same,normalized growth,[59],0.973
same,normalized growth,[60],0.955
same,normalized growth,[61],0.884
same,normalized growth,[62],1.03
same,normalized growth,[63],0.997
same,normalized growth,[64],0.997
same,normalized growth,[65],0.96
same,normalized growth,[66],0.98
same,normalized growth,[67],1.01
same,normalized growth,"locus YOL012C, strain htz1",1.11
same,normalized growth,[68],0.989
same,normalized growth,[69],0.995
same,normalized growth,[70],0.998
same,normalized growth,[71],1
same,normalized growth,[72],0.994
same,normalized growth,[73],0.917
same,normalized growth,[74],1
same,normalized growth,[75],0.888
same,normalized growth,[76],1.02
same,normalized growth,[77],1
same,normalized growth,[78],0.999
same,normalized growth,[79],1
same,normalized growth,[80],0.988
COc1ccc(-c2coc3c(OC)c(OC)cc(OC)c3c2=O)cc1,normalized growth,"locus YAL013W, strain DEP1, active compounds read low",0.977
same,normalized growth,[1],0.875
same,normalized growth,[2],0.998
same,normalized growth,[3],1
same,normalized growth,[4],0.985
same,normalized growth,[5],0.961
same,normalized growth,[6],0.993
same,normalized growth,[7],0.992
same,normalized growth,[8],0.991
same,normalized growth,[9],0.983
same,normalized growth,"locus YDR150W, strain NUM1, active compounds read low",0.991
same,normalized growth,[10],0.893
same,normalized growth,[11],0.978
same,normalized growth,[12],1.01
same,normalized growth,[13],0.982
same,normalized growth,[14],1
same,normalized growth,[15],0.995
same,normalized growth,[16],0.998
same,normalized growth,[17],0.977
same,normalized growth,[18],1
same,normalized growth,[19],0.974
same,normalized growth,[20],0.979
same,normalized growth,"locus YGR078C, strain PAC10, active compounds read low",0.94
same,normalized growth,[21],0.969
same,normalized growth,[22],0.848
same,normalized growth,[23],0.997
same,normalized growth,[24],0.993
same,normalized growth,[25],0.996
same,normalized growth,[26],0.995
same,normalized growth,[27],0.985
same,normalized growth,[28],0.951
same,normalized growth,[29],0.973
same,normalized growth,[30],0.992
same,normalized growth,[31],1.01
same,normalized growth,[32],0.899
same,normalized growth,[33],1
same,normalized growth,[34],0.995
same,normalized growth,[35],0.971
same,normalized growth,[36],0.964
same,normalized growth,[37],0.974
same,normalized growth,[38],0.981
same,normalized growth,[39],1.02
same,normalized growth,[40],0.993
same,normalized growth,[41],0.993
same,normalized growth,"locus YKL190W, strain CNB1, active compounds read low",0.986
same,normalized growth,[42],0.903
same,normalized growth,[43],0.928
same,normalized growth,[44],0.983
same,normalized growth,[45],0.993
same,normalized growth,[46],0.904
same,normalized growth,[47],0.952
same,normalized growth,[48],1
same,normalized growth,[49],0.924
same,normalized growth,[50],0.993
same,normalized growth,[51],0.884
same,normalized growth,[52],1
same,normalized growth,[53],0.999
same,normalized growth,[54],0.994
same,normalized growth,[55],1.01
same,normalized growth,[56],0.994
same,normalized growth,[57],0.83
same,normalized growth,[58],0.964
same,normalized growth,[59],0.998
same,normalized growth,[60],0.978
same,normalized growth,[61],0.914
same,normalized growth,[62],1.02
same,normalized growth,[63],1
same,normalized growth,[64],1.01
same,normalized growth,[65],0.968
same,normalized growth,[66],0.985
same,normalized growth,[67],1.02
same,normalized growth,"locus YOL012C, strain htz1",1.15
same,normalized growth,[68],0.982
same,normalized growth,[69],0.998
same,normalized growth,[70],1.01
same,normalized growth,[71],0.987
same,normalized growth,[72],0.991
same,normalized growth,[73],0.938
same,normalized growth,[74],0.999
same,normalized growth,[75],0.904
same,normalized growth,"locus YPL241C, strain CIN2, active compounds read low",0.995
same,normalized growth,[76],0.987
same,normalized growth,[77],1
same,normalized growth,[78],0.985
same,normalized growth,[79],0.985
same,normalized growth,[80],0.972
